In PubChem BioAssay:
Activity calls are given as the source filed them.

What was measured:
Albumin (Bos taurus) = Albumin (Bos taurus) (UniProt P02769); test: compounds binding labelled BSA control protein – biochemical, small-molecule microarray, Alexa647 label, 635/667 nm fluorescence, artefact control for SMM control protein annotation, profiling panel (AID 1118); conditions: BSA-A647 binding, fluorescence 635 nm, higher = more signal;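 note: score merges 667 nm emission intensity and signal-to-noise per printed compound spot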
[1] = probe aXIP binding to arrayed compounds – biochemical, NeuroSMM set, 635/667 nm fluorescence, primary screen (AID 1119); conditions: small-molecule microarray, higher = more signal, called active from +8 up or from −8 down;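 note: probe is the protein aXip251-270 applied at 1 µg/mL to compound-printed slides; binding of probe to printed compounds measured as 667 nm fluorescence plus signal to noise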
[2] = probe aNOTCH3 binding on compound microarray – biochemical, small-molecule microarray, 635/667 nm fluorescence, primary screen (AID 1120); conditions: higher = more signal;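 note: probe is a biotin-tagged antibody raised against NOTCH3 rather than NOTCH3 protein; score merges spot fluorescence near 667 nm with spot signal to noise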
[3] = probe aNOTCH2 binding on compound microarray – biochemical, small-molecule microarray, 635/667 nm fluorescence, primary screen (AID 1121); conditions: higher = more signal;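 note: score merges feature fluorescence read at 667 nm with its signal to noise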
[4] = target: Carbonic anhydrase 2 (Homo sapiens) (UniProt P00918); test: compounds binding carbonic anhydrase 2 – biochemical, small-molecule microarray, Alexa647-labelled CAII, profiling panel (AID 1122); conditions: CAII-A647 binding fluorescence, higher = more signal
[5] = COS7 lysate on small-molecule microarray, probe aHis, 635 nm (AID 1123); conditions: COS7 cell lysate, fluorescence, higher = more signal;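 note: z-score combines 667nm fluorescence intensity with signal-to-noise per printed compound spot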
[6] = probe aLAP1 signal on lysate-treated microarray – cell lysate, small-molecule microarray, COS7 lysate, primary screen (AID 1124); conditions: probe aLAP1, fluorescence, higher = more signal;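 note: lysate comes from COS7 cells expressing LAP1 and is applied at 0.3 µg/mL; score merges spot fluorescence near 667 nm with signal-to-noise over triplicate slides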
Sam68 (KHDRBS1) = test: compounds binding KHDRBS1 protein – biochemical, small-molecule microarray, 635 nm fluorescence, primary screen (AID 1125); conditions: higher = more signal;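 note: score merges 667 nm channel intensity with signal to noise over triplicate slides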
[7] = tested on: Chordin-like protein 2 (CHRDL2); test: compounds binding chordin-like 2 – biochemical, small-molecule microarray, 635 nm fluorescence, primary screen (AID 1126); conditions: fluorescence 635 nm, higher = more signal;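 note: printed compound slides probed with Chrdl2 protein at 4 µg/mL for 1 h at 4 C; score merges 667 nm emission intensity with signal to noise over three replicate slides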
[8] = target: Concanavalin-A (Canavalia ensiformis) (UniProt P02866); test: compounds binding concanavalin A lectin – biochemical, small-molecule microarray, Alexa647 label, 635 nm, artefact control for SMM control protein annotation, primary screen (AID 1127); conditions: ConA-A647 binding fluorescence, higher = more signal;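 note: z combines 667 nm emission intensity with signal-to-noise across three replicate slides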
[9] = compounds binding Alexa647 anti-His antibody – biochemical, small-molecule microarray, 635 nm fluorescence, artefact control for SMM control protein annotation, primary screen (AID 1128); conditions: higher = more signal;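 note: score merges feature fluorescence with signal-to-noise for each printed compound spot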
[10] = tested on: Human papillomavirus type 1a E7 protein (residues 1-88); test: HPV1a E7 small-molecule binders, primary screen, biochemical, small-molecule microarray, residues 1-88, 635 nm (AID 1129); conditions: small-molecule microarray binding, fluorescence 635 nm; higher = more signal
[11] = target: Focal adhesion kinase 1 (Homo sapiens) (UniProt Q05397); test: PTK2 protein binding on printed compound slides – biochemical, small-molecule microarray, 635/667 nm fluorescence, BSA, DTT, primary screen (AID 1130); conditions: 635 nm fluorescence, higher = more signal;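 note: composite of spot emission at 667 nm and signal to noise over triplicate slides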
[12] = tested on: Fibrinogen (Alexa647-labelled); test: Alexa647-fibrinogen binding to printed small molecules – biochemical, small-molecule microarray, 635/667 nm fluorescence, artefact control for SMM control-protein annotation, profiling panel (AID 1131); conditions: fibrinogen-A647 binding fluorescence, higher = more signal;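 note: z-score merges 667 nm fluorescence with per-spot signal-to-noise over triplicate slides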
[13] = target: Follistatin (Homo sapiens) (UniProt P19883); test: FST protein binding to printed compounds – biochemical, small-molecule microarray, 635/667 nm fluorescence, primary screen (AID 1132); conditions: 635 nm fluorescence, higher = more signal
[14] = target: Fibroblast growth factor 2 (Homo sapiens) (UniProt P09038); test: basic fibroblast growth factor binding to printed compounds – biochemical, small-molecule microarray, 635/667 nm fluorescence, primary screen (AID 1133); conditions: FGF2, fluorescence 635/667, higher = more signal
[15] = JC-1 mitochondrial potential readout, lung cancer cells – cell-based, A549, JC-1 fluorescence, basal, 24 h, 100 nL, profiling panel (AID 1138); conditions: higher = more signal;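 note: A549 lung adenocarcinoma cells under basal conditions with no added stimulus; test concentration not given here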
Lefty1 = Lefty1 protein binding to printed compounds – biochemical, small-molecule microarray, 635/667 nm fluorescence, primary screen (AID 1139); conditions: fluorescence 635/667, higher = more signal
[16] = tested on: wheat germ agglutinin (Triticum aestivum), Alexa647-labelled; test: Alexa647-WGA lectin binding to printed small molecules – biochemical, small-molecule microarray, 635/667 nm fluorescence, artefact control for SMM control-protein annotation, profiling panel (AID 1140); conditions: WGA-A647 binding, 635 nm fluorescence, higher = more signal;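 note: score merges 667 nm feature emission with signal to noise over triplicate slides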
[17] = target: Luciferin 4-monooxygenase (Photinus pyralis) (UniProt P08659); test: inhibition of purified Photinus pyralis luciferase – biochemical, luminescence, purified enzyme, 2006 set, primary screen (AID 1141); conditions: purified firefly luciferase, SteadyGlo luminescence, 30 min; higher = more signal, called active from +8 up or from −8 down;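 note: cell-free assay with purified firefly luciferase at 100 ng per well in PBS; test concentration not given here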
Luciferin 4-monooxygenase (Photinus pyralis), sequence (P08659 whole entry, looked up): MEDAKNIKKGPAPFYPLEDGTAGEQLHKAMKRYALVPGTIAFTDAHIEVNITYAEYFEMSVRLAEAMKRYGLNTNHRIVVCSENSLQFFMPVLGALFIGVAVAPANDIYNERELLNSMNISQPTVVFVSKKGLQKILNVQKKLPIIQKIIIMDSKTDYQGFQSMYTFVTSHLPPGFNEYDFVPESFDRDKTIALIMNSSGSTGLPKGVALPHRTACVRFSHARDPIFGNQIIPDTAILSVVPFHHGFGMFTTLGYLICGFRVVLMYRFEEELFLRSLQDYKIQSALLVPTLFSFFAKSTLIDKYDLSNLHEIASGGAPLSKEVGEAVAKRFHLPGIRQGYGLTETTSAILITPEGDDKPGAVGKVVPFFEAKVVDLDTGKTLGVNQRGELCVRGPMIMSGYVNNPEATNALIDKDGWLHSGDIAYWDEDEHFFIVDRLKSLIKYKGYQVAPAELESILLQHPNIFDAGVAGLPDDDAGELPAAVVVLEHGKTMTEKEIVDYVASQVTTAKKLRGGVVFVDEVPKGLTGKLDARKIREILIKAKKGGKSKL

Albumin (Bos taurus), sequence (P02769 whole entry, looked up): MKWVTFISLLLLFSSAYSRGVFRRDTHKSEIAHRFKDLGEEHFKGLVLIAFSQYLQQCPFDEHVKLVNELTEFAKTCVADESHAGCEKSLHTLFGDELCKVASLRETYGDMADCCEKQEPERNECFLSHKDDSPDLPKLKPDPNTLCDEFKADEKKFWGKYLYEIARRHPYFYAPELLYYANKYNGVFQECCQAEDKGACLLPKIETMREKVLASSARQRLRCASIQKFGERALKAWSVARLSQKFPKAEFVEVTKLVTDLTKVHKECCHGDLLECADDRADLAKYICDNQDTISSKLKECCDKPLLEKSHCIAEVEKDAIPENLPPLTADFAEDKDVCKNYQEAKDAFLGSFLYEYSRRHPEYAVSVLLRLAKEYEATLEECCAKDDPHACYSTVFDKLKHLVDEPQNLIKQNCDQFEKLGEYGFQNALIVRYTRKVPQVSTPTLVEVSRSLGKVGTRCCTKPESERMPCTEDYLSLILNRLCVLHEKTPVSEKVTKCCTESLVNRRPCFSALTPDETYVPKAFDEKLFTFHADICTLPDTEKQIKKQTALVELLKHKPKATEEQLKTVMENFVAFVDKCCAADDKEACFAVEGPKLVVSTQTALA
Follistatin (Homo sapiens), sequence (P19883 whole entry, looked up): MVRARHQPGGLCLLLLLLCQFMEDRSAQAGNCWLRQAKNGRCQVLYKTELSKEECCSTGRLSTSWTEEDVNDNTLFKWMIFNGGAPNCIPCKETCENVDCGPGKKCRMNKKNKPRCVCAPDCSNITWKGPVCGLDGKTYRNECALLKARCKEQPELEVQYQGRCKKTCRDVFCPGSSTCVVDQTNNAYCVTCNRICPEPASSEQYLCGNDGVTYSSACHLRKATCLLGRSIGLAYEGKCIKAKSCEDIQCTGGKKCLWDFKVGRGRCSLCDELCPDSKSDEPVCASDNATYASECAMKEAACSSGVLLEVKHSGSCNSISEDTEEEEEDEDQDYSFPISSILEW
Focal adhesion kinase 1 (Homo sapiens), sequence (Q05397 whole entry, looked up): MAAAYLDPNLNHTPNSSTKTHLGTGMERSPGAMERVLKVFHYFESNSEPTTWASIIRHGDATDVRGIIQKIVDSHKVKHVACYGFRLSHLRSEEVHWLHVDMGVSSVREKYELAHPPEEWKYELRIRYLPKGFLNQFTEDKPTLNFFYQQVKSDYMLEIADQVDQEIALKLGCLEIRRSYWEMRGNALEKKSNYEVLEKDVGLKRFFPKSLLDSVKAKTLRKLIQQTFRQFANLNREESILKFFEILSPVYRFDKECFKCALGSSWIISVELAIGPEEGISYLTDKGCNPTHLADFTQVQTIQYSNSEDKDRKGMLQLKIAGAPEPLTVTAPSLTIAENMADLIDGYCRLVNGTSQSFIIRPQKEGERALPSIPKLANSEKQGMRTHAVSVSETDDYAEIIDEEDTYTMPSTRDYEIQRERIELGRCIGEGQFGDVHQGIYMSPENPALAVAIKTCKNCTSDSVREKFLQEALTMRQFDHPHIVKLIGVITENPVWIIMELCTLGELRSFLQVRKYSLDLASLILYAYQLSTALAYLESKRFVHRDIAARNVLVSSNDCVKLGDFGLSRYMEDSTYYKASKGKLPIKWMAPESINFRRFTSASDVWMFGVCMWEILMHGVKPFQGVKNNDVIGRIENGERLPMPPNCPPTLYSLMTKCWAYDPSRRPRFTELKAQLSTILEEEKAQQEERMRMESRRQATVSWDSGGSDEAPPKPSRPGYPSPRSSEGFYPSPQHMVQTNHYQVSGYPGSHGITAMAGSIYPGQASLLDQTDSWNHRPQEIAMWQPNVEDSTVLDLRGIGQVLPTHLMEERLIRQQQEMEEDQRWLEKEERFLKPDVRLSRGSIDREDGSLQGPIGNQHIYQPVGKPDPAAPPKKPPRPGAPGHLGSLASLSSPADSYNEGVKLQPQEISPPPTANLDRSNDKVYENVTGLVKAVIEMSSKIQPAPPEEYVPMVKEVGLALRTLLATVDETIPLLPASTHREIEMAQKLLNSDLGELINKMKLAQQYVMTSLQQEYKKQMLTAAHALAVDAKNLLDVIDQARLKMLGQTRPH
Concanavalin-A (Canavalia ensiformis), sequence (P02866 whole entry, looked up): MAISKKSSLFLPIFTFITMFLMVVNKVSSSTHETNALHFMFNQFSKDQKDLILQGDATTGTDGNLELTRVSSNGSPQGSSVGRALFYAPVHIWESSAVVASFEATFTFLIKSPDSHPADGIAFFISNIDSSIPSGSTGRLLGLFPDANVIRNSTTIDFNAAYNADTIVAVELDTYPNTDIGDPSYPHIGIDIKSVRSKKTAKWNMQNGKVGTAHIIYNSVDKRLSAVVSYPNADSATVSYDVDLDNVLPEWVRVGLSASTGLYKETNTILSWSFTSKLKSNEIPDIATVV
Fibroblast growth factor 2 (Homo sapiens), sequence (P09038 whole entry, looked up): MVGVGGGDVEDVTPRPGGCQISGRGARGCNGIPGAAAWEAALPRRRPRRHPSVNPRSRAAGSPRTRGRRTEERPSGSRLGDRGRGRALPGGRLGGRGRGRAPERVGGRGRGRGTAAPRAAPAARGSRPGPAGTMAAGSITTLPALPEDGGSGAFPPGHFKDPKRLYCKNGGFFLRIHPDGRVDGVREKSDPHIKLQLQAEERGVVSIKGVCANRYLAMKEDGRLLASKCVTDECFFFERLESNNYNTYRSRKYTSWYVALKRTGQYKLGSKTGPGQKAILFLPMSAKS

| Structure (SMILES) | composite z-score (Albumin (Bos taurus)) | composite Z-score [1] | composite z-score [2] | composite z-score [3] | composite z-score [4] | composite z-score [5] | composite z-score [6] | composite z-score (Sam68 (KHDRBS1)) | composite z-score [7] | composite z-score [8] | composite z-score [9] | composite z-score [10] | composite z-score [11] | composite z-score [12] | composite z-score [13] | composite z-score [14] | z-score [15] | composite z-score (Lefty1) | composite z-score [16] | z-score [17] |
| --- | --- | --- | --- | --- | --- | --- | --- | --- | --- | --- | --- | --- | --- | --- | --- | --- | --- | --- | --- | --- |
| COCCOC(=O)N1C(=O)[C@@]2(c3cc(C#CCC(C(=O)OC)C(=O)OC)ccc31)[C@H](C(N)=O)[C@H]1C(=O)O[C@H](c3ccccc3)[C@H](c3ccccc3)N1[C@@H]2c1ccccc1OCCO | 0.653 | -0.145 (inactive) | -0.0565 | 0.201 | 0.593 | 0.882 | -0.155 | 1.32 | 1.1 | 1.15 | 0.737 | 1.09 | 0.225 | 0.927 | 1.32 | 1.57 | -0.116 | 1.26 | 0.556 | -0.617 (inactive) |
| C=C1C(=O)C=C2CN(C(=O)c3ccccc3)[C@@](Cc3ccc(F)cc3)(C(=O)OC)[C@@H]12 | 1.03 | 0.114 (inactive) | 0.693 | 0.009 | 0.5 | 2.76 | 0.942 | 1.34 | -0.775 | 1.14 | 1 | 1.18 | 0.69 | 1.03 | 1.25 | -0.234 | -3.17 | -0.384 | 0.872 | -25.6 (active) |
| COC(=O)C1=CC(CCCO)=CC(c2ccc(CN3CCCC3)cc2)N(C)C=C1C(=O)OC (stereo not given) | 0.935 | 1.22 (inactive) | -0.105 | 0.0334 | 0.866 | 1.72 | 0.181 | 1 | 0.164 | 0.361 | 1.73 | 0.821 | 0.111 | 1.01 | 0.468 | -0.232 | 0.915 | -0.079 | 1.01 | -0.208 (inactive) |
| N#Cc1ccc(NN2C(C(O)c3ccc(B(O)O)cc3)C=CC3CN(c4ccccc4)C(=O)C32)cc1 (stereo not given) | 0.813 | -0.254 (inactive) | -0.128 | -0.188 | 0.852 | 0.417 | -0.247 | 0.141 | -0.412 | 0.133 | 0.48 | -0.633 | -0.508 | 0.529 | -0.0923 | -0.436 | -0.408 | -0.118 | 0.485 | -1.24 (inactive) |
| CCOC(=O)C[C@H]1[C@H](OC(=O)c2ccc(-c3ccccc3)cc2)[C@@H](NC(=O)c2ccc(-c3ccccc3)cc2)c2cc(OCCCO)ccc2N1C(=O)c1ccccc1 | 0.771 | 0.884 (inactive) | 0.0916 | -0.129 | 0.277 | 0.895 | 0.331 | 1.32 | -0.0105 | 1.06 | 0.0004 | 1.09 | 1.03 | 0.856 | 0.627 | 0.64 | 0.392 | 0.627 | 0.792 | -0.339 (inactive) |
